Assay [1] addresses Heat shock factor protein 1 (Homo sapiens) (UniProt Q00613). Put plainly: ATG_HSE_CIS: Attagene CIS-FACTORIAL HepG2 Assay for human Heat Shock Transcription Factor 1 (HSE) (AID 2282953). The settings on record: HepG2 HSE cis-reporter, Attagene RNA transcription; actives raise or lower the signal. In a few lines:
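Endogenous transcription factor activity captured via cis-promoter reporter units transfected into HepG2; treatment lasted 24 h. Fluorescence intensity of reporter fragments analysed with bidirectional curve fitting, DMSO baseline.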

Assay [2] is described as follows: ATG_PPRE_CIS: Attagene CIS-FACTORIAL HepG2 Assay for human Peroxisome Proliferator-activated Response Element (PPRE) (AID 2282958). To be noted: HepG2 PPRE cis-element reporter, Attagene transcription factor profiling; actives raise or lower the signal. The gist of the method: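 Multiplexed reporter transcription units under cis-regulatory promoters were transfected into HepG2 cells to capture endogenous factor activity. A 24 h incubation preceded RNA isolation and fluorescent RT-PCR fragment analysis.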

Assay [3] can be described thus: ATG_RORE_CIS: Attagene CIS-FACTORIAL HepG2 Assay for human RAR-related Orphan Receptor Element (RORE) (AID 2282959). The settings on record: HepG2 Attagene cis-factorial RORE reporter, mRNA; actives raise or lower the signal. In a few lines: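 Fluorescence intensity of reporter-specific cDNA fragments, separated by capillary electrophoresis, gives the signal. Source: HepG2 liver cells transiently transfected with cis-element reporters and exposed 24 h; DMSO-normalized bidirectional fit.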

Assay [4] deals with Transcription factor Sp1 (Homo sapiens) (UniProt P08047). Kind of assay: ATG_Sp1_CIS: Attagene CIS-FACTORIAL HepG2 Assay for human Specificity Protein 1 (Sp1) (AID 2282961). To be noted: HepG2 Sp1 cis-reporter transcription, actives raise or lower the signal. The gist of the method:
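Sp1-driven reporter mRNA, read as capillary electrophoresis fluorescence after RT-PCR, in transiently transfected HepG2 cells dosed for 24 h; signal change in either direction relative to DMSO.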

Assay [5] in a line: ATG_SREBP_CIS: Attagene CIS-FACTORIAL HepG2 Assay for human Sterol Regulatory Element Binding (SREBP) (AID 2282962). To be noted: HepG2 Attagene cis-factorial SREBP reporter, mRNA; actives raise or lower the signal. The gist of the method:
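Endogenous factor activity is measured in HepG2 through multiplexed reporter units under cis-element control. Following a 24 h incubation, reporter transcripts are reverse-transcribed, PCR-amplified and sized by capillary electrophoresis; activity is fitted in both directions relative to DMSO.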

Assay [6] in a line: ATG_TCF_b_cat_CIS: Attagene CIS-FACTORIAL HepG2 Assay for human T-Cell-Factor with beta-catenin (TCF/b-cat) (AID 2282965). The settings on record: HepG2 TCF/beta-catenin cis-reporter transcription, actives raise or lower the signal. In a few lines: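 Cells of the HepG2 line carry transiently transfected reporter units whose promoters respond to endogenous factors. Twenty-four hours post-dosing, reporter mRNA induction is measured by fluorescent RT-PCR and capillary electrophoresis, with DMSO as baseline.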

Assay [7] is described as follows: ATG_TAL_CIS: Attagene CIS-FACTORIAL HepG2 Assay for human TAL Basal Promoter (AID 2282966).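 Also: background control endpoint measuring basal TAL promoter reporter mRNA not a specific factor.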 The settings on record: HepG2 Attagene cis-factorial TAL promoter reporter; actives raise or lower the signal. The gist of the method:
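Basal-promoter background-control endpoint from a multiplexed HepG2 reporter panel. Cells were exposed 24 h, then reporter mRNA was read by RT-PCR/CE fluorescence and fitted in both directions relative to DMSO.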

A short description of assay [8]: ATG_TGFb_CIS: Attagene CIS-FACTORIAL HepG2 Assay for human Transforming Growth Factor (TGF) (AID 2282967). To be noted: HepG2 Attagene CIS TGFb reporter, mRNA transcription; actives raise or lower the signal. In a few lines: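 Bidirectional fitting relative to DMSO gave the endpoint. Underlying data: reporter mRNA from HepG2 cells carrying transiently transfected cis-regulated reporter constructs, harvested 24 h after dosing and analyzed by RT-PCR and capillary electrophoresis.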

Assay [9] can be described thus: ATG_VDRE_CIS: Attagene CIS-FACTORIAL HepG2 Assay for human Vitamin D Receptor Element (VDRE) (AID 2282968). The settings on record: HepG2 VDRE cis-reporter transcription, actives raise or lower the signal. The gist of the method:
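Transient MRTU transfection of HepG2, 24 h compound exposure. Readout: reporter transcripts via RT-PCR and capillary electrophoresis, fluorescence. Bidirectional fit vs DMSO.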

For assay [10], the target named is X-box-binding protein 1 (Homo sapiens) (UniProt P17861). Kind of assay: ATG_Xbp1_CIS: Attagene CIS-FACTORIAL HepG2 Assay for human X-box Binding Protein 1 (XBP1) (AID 2282972). The settings on record: HepG2 XBP1 cis-element reporter, Attagene multiplex; actives raise or lower the signal. The gist of the method: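 Multiplexed cis-reporter readout in transfected HepG2 liver cells. Exposure lasted 24 hours. Activity in either direction was fitted against DMSO as negative control and baseline.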
Chain of X-box-binding protein 1 (Homo sapiens) (P17861 whole entry, looked up): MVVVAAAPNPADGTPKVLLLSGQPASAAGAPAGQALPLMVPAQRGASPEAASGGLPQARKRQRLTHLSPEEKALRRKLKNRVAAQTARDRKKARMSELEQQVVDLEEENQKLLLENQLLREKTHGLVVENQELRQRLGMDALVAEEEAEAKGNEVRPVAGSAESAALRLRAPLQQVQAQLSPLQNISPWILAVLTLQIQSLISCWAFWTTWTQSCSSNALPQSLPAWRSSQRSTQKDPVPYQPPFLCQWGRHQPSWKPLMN

Assay [11] is described as follows: ATG_M_32_TRANS: Attagene TRANS-FACTORIAL HepG2 Assay for M32 Transcription Factor (Internal Marker) (AID 2282984; active = hit-call score of the fitted dose curve at least 0.9, where 1 is the maximum;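 also: transcript level of a background control reporter unit measured by RT-PCR and capillary electrophoresis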). To be noted: HepG2 Attagene TRANS M32 internal marker reporter. In a few lines:
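Read-out: fluorescent reporter cDNA fragments resolved by capillary electrophoresis after RT-PCR of total RNA. Transfected HepG2 cells were exposed to chemical for 24 h. Activity scored in the positive direction relative to DMSO.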

Assay [12] deals with Transcriptional activator Myb (Homo sapiens) (UniProt P10242). Put plainly: ATG_Myb_CIS: Attagene CIS-FACTORIAL HepG2 Assay for human Myeloblastosis (Myb) Proto-Oncogene Transcription Factor (AID 2282986). To be noted: HepG2 Attagene CIS-FACTORIAL Myb reporter transcription; actives raise or lower the signal. The gist of the method:
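Fluorescence signals from capillary electrophoresis of RT-PCR-amplified reporter cDNA give the read-out. Cells: HepG2 transfected with multiple cis-regulated reporter units. Exposure lasts 24 hours; DMSO defines baseline for gain or loss of signal.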

Assay [13] has as its target Nuclear respiratory factor 1 (Homo sapiens) (UniProt Q16656). Kind of assay: ATG_NRF1_CIS: Attagene CIS-FACTORIAL HepG2 Assay for human Nuclear Respiratory Factor 1 (NRF1) Orphan Gene (AID 2282987). To be noted: HepG2 NRF1 cis-element reporter, Attagene multiplex; actives raise or lower the signal. In a few lines: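 Transcriptional reporter readout, one component of a 52-endpoint multiplexed HepG2 panel. Exposure 24 h; mRNA detected via RT-PCR and fluorescent capillary electrophoresis; fitting in both directions against DMSO.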

Assay [14] in a line: ATG_NFI_CIS: Attagene CIS-FACTORIAL HepG2 Assay for human Nuclear Factor I (NFI) (AID 2282989). The settings on record: HepG2 cis-regulatory reporter, NFI response element transcription; actives raise or lower the signal. In a few lines:
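Cells: human liver HepG2, transiently transfected with promoter-regulated reporter transcription units. Exposure 24 h. Detection: fluorescent RT-PCR products separated by capillary electrophoresis, normalised to DMSO negative control.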

Assay [15] addresses Myc proto-oncogene protein (Homo sapiens) (UniProt P01106). Kind of assay: ATG_Myc_CIS: Attagene CIS-FACTORIAL HepG2 Assay for human Myelocytomatosis (Myc) Proto-Oncogene Transcription Factor (AID 2282990). To be noted: HepG2, Attagene cis-reporter transcription factor activity; actives raise or lower the signal. In a few lines:
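Fluorescence intensity of reporter-specific cDNA fragments, separated by capillary electrophoresis, gives the signal. Transfected HepG2 cells carrying cis-promoter reporter constructs are incubated with compound for 24 h; DMSO serves as baseline.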

A short description of assay [16]: ATG_NRF2_ARE_CIS: Attagene CIS-FACTORIAL HepG2 Assay for human Nuclear Factor Erythroid 2 Related Factor 2 (NFR2) response to Antioxidant Response Elements (ARE) (AID 2282992).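 As to AC50: reporter mRNA level measured by RT-PCR and capillary electrophoresis fluorescence.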 The settings on record: HepG2 Attagene ARE/NRF2 reporter, transcription factor activity; actives raise or lower the signal. The gist of the method: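 Endogenous transcription factor activity in human liver HepG2 cells is tracked via a cis-element-driven reporter within a multiplexed set. mRNA induction is read by RT-PCR and capillary electrophoresis after 24 h, with DMSO as baseline.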

The nature of assay [17]: ATG_Oct_MLP_CIS: Attagene CIS-FACTORIAL HepG2 Assay for human Octamer-Binding Transcription Factor (Oct) (AID 2282993). To be noted: HepG2 Attagene cis-factorial Oct reporter, mRNA; actives raise or lower the signal. The gist of the method: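 HepG2, transient MRTU transfection, cis promoter elements; 24 h dosing; RT-PCR/CE fluorescence read-out of reporter mRNA; fit both directions vs DMSO.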

Assay [18] deals with Cellular tumor antigen p53 (Homo sapiens) (UniProt P04637). Kind of assay: ATG_p53_CIS: Attagene CIS-FACTORIAL HepG2 Assay for human p53 Transcription Factor (AID 2282994). The settings on record: HepG2 p53 cis-element reporter, Attagene mRNA; actives raise or lower the signal. In a few lines: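 Steps: transfect HepG2 with multiplexed cis reporter constructs; dose chemicals 24 h; extract RNA, reverse-transcribe, PCR-amplify reporter sequences; FAM-label, HpaI-digest, resolve fragments by CE. Activity fitted both directions relative to DMSO.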
Chain of Cellular tumor antigen p53 (Homo sapiens) (P04637 whole entry, looked up, the tested form may be a part): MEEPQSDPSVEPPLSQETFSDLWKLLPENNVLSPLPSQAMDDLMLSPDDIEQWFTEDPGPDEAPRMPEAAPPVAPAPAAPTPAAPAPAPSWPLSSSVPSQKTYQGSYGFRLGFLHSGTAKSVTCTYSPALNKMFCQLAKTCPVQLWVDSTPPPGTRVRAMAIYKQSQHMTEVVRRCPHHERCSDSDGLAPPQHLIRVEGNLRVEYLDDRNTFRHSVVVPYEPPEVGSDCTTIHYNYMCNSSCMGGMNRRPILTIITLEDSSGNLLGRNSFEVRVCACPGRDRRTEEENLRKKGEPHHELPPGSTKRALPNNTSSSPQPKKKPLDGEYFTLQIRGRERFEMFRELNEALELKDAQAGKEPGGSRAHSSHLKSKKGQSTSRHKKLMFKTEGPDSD

Assay [19] addresses Peroxisome proliferator-activated receptor gamma (Homo sapiens) (UniProt P37231). Put plainly: ATG_PPARg_TRANS: Attagene TRANS-FACTORIAL HepG2 Assay for human Peroxisome Proliferator-activated Receptor-gamma (PPARg) (AID 2283007; active = hit-call score of the fitted dose curve at least 0.9, where 1 is the maximum). The gist of the method: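 Multiplexed reporter transcription units in HepG2, 24 h dosing, reporter transcripts quantified by fluorescent RT-PCR and capillary electrophoresis. Increase over DMSO scored.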

A short description of assay [20]: ATG_E_Box_CIS: Attagene CIS-FACTORIAL HepG2 Assay for human Enhancer Box (E-box) (AID 2282936). The settings on record: HepG2 E-box cis-reporter transcription, actives raise or lower the signal. The gist of the method: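 Transiently transfected HepG2, endogenous TF-driven reporters, 24 h dosing. Readout: RT-PCR plus capillary electrophoresis of fluorescent reporter fragments. Gain or loss of signal fitted bidirectionally against DMSO baseline.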

Molecules are shown by their SMILES. Records with an inconclusive call do not appear. Activity calls are given as the source filed them. The calls were made as follows, unless noted: active = hit-call score of the fitted dose curve at least 0.9, where 1 is the maximum; inactive = score below 0.9.

Chain of Myc proto-oncogene protein (Homo sapiens) (P01106 whole entry, looked up, the tested form may be a part): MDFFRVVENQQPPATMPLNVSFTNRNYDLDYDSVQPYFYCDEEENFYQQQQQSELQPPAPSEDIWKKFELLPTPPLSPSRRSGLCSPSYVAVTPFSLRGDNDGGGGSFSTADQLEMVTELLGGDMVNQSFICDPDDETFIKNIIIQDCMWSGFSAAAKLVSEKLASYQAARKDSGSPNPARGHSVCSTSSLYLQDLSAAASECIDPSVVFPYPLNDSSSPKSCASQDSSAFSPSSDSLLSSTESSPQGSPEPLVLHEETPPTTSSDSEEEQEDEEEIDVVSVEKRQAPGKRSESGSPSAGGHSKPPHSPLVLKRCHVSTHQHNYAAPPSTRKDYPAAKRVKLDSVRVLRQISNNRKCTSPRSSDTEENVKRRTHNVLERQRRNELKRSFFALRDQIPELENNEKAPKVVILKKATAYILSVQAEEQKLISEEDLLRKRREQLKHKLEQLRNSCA
Chain of Nuclear respiratory factor 1 (Homo sapiens) (Q16656 whole entry, looked up): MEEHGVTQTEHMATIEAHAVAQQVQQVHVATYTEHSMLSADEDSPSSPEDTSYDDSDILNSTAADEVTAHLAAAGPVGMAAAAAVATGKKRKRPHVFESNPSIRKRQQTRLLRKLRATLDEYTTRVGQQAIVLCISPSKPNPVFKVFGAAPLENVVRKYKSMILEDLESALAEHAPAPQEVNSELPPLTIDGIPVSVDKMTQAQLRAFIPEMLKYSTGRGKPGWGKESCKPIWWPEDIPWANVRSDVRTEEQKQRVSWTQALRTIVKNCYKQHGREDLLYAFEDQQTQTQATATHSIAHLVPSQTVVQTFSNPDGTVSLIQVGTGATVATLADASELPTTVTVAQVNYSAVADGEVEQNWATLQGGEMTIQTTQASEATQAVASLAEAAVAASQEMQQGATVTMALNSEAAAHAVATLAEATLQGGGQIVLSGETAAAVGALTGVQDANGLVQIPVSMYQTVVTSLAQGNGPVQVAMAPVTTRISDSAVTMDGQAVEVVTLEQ
Chain of Heat shock factor protein 1 (Homo sapiens) (Q00613 whole entry, looked up, the tested form may be a part): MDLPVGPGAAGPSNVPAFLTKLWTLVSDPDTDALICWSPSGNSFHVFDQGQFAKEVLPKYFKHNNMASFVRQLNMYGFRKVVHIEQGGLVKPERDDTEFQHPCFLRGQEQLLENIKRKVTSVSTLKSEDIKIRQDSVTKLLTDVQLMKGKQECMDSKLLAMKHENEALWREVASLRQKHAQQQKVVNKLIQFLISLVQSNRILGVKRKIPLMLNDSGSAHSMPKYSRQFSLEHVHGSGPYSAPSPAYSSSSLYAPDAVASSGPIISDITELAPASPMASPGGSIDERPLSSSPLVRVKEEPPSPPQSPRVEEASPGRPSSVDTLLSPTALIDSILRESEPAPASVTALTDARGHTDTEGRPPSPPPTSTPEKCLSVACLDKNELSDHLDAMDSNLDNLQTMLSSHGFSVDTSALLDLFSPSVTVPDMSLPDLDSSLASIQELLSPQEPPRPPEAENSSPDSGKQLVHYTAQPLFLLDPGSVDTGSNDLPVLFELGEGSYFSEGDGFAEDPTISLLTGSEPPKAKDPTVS
Chain of Transcription factor Sp1 (Homo sapiens) (P08047 whole entry, looked up): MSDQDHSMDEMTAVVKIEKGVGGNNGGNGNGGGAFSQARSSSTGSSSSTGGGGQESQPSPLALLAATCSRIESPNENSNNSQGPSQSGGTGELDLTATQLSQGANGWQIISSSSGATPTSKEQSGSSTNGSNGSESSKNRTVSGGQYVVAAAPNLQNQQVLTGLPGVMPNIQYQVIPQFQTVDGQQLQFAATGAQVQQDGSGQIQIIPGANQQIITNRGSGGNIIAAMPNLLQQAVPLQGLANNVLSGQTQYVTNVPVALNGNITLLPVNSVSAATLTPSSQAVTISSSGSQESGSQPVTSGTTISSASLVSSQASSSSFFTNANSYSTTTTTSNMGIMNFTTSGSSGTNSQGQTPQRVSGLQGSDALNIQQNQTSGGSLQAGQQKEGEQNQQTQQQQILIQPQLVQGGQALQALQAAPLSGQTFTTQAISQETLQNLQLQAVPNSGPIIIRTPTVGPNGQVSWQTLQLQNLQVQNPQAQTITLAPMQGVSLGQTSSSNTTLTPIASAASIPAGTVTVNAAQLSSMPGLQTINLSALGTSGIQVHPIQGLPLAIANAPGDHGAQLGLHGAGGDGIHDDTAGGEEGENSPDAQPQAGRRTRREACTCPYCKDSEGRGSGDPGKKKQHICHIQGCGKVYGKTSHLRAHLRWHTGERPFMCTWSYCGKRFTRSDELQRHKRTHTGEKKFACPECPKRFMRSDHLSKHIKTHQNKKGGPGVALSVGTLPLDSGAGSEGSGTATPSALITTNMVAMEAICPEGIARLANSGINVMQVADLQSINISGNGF
Chain of Transcriptional activator Myb (Homo sapiens) (P10242 whole entry, looked up): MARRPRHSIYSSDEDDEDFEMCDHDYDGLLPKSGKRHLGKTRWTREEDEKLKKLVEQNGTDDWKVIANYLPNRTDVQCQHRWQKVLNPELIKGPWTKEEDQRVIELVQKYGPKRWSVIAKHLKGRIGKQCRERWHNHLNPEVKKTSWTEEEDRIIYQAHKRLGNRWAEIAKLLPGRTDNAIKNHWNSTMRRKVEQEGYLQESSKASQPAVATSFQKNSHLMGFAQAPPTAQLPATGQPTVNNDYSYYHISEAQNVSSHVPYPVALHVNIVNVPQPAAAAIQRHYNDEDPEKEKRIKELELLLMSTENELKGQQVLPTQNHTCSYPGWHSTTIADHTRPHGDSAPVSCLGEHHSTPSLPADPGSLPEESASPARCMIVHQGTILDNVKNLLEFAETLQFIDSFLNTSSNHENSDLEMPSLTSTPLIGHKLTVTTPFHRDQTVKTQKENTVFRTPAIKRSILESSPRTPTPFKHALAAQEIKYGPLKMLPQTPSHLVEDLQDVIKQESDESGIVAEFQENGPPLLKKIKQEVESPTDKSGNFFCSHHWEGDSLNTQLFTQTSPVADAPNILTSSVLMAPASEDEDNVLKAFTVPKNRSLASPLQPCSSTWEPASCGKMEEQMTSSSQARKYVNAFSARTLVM
Chain of Peroxisome proliferator-activated receptor gamma (Homo sapiens) (P37231 whole entry, looked up): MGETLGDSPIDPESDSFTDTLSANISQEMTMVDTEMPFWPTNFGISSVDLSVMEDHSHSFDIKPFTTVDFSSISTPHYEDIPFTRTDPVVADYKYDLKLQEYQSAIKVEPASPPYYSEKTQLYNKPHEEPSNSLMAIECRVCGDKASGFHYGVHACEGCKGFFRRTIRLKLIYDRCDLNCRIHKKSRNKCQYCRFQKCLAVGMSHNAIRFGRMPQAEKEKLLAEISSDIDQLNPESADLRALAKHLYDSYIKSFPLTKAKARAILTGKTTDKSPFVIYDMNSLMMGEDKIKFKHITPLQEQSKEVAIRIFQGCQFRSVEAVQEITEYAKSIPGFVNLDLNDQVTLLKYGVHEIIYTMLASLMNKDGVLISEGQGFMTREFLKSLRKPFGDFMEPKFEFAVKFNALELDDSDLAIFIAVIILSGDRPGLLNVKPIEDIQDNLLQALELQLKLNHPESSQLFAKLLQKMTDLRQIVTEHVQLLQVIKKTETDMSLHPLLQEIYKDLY

`C=CCc1ccc(OC(=O)Cc2ccccc2)c(OC)c1`: the compound was called inactive in assay [1], in [2], in [3], in [4], in assay [5] and in assay [6]. For the same compound, the result in assay [7], in assay [8], in assay [10], in assay [11], in [12] and in assay [13] was inactive. Also, the outcome in assay [14], in assay [15], in [17] and in [18] was inactive. In addition, the AC50 was 27.5 µM (active) in [9], 11 µM (active) in assay [16] and 19 µM (active) in [19].
Consider `CN(N=O)c1ccccc1`, for which the result in assay [20], in [1], in assay [2], in [3], in assay [4] and in assay [5] was inactive. Further, the outcome in assay [6], in [7], in assay [8], in [9], in assay [10] and in [11] was inactive. Moreover, the result in [12], in assay [13], in assay [14], in assay [15], in [16] and in assay [17] was inactive. Further, the compound was classed as inactive in assay [19].
As to `C[N+](C)(C)CC(=O)[O-]`, the outcome in assay [20], in [1], in assay [2], in assay [3], in assay [4] and in [5] was inactive. In addition, the compound was called inactive in assay [6], in assay [7], in assay [8], in assay [10], in assay [12] and in [13]. In addition, the compound was called inactive in assay [14], in [15], in assay [16] and in assay [17].
Take `COc1ccc(CO)cc1`: the outcome in assay [20], in assay [1], in assay [2], in assay [3], in [4] and in [5] was inactive. The call in assay [6], in assay [7], in [8], in assay [9], in [10] and in [11] was inactive. Moreover, the compound was classed as inactive in assay [12], in assay [13], in [15], in assay [16], in assay [17] and in [18].
In the case of `CC(C)c1ccc(O)cc1`, the call in assay [1], in assay [2], in assay [3], in assay [4], in assay [5] and in assay [7] was inactive. Also, the outcome in [8], in assay [9], in assay [10], in [12], in assay [13] and in assay [14] was inactive. Further, the compound was classed as inactive in assay [15], in assay [17], in [18] and in assay [19]. Moreover, the AC50 in assay [6] was 131 µM (active); in assay [16], 49.6 µM (active).
Turning to `O=[N+]([O-])c1cc([N+](=O)[O-])c2ccccc2c1`, the AC50 in assay [20] was 10.5 µM (active); in assay [16], 3.1 µM (active); in [19], 6.62 µM (active). The result in assay [1], in [2], in assay [3], in assay [4], in assay [5] and in [6] was inactive. Besides, the compound was classed as inactive in assay [7], in [8], in assay [9], in assay [10], in assay [12] and in assay [13]. In addition, the compound was called inactive in [14], in assay [15], in assay [17] and in [18].
As for `CCN(CC)C(=S)S`, the outcome in assay [20], in [1], in [4], in [5], in assay [6] and in assay [7] was inactive. Moreover, the compound was called inactive in assay [8], in assay [9], in [10], in [11], in assay [12] and in assay [13]. Besides, the call in assay [14], in [15] and in [17] was inactive. Moreover, the results for the half-maximal activity concentration (AC50) in assay [16] and in [19] were 27.8 µM (active) and 51.5 µM (active), respectively.

Source of the values: PubChem BioAssay (EPA / NIEHS).
